Bioassay records deposited in PubChem BioAssay by National Center for Advancing Translational Sciences (NCATS).
Compounds with a hit are over-represented: about 11% of the library has one in this group of screens.
PNC inhibitor: High Content Assay for Compounds that inhibit the Assembly of the Perinucleolar Compartment | PC3M PTB-GFP, PNC prevalence imaging, 16 h; stronger effect = lower value | hit rate 3.1% among 140,000 | activity change (PNC), negative = inhibition, % at 10 µM;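 active = readout at or below -70, meaning at least 70% loss of cells showing the perinucleolar compartment, a nuclear body marking cancer cells; inconclusive = readout between -30 and a set limit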
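PC3M cells stably expressing PTB-GFP, 750–1000 cells/well, treated 16 h at 37 °C with compound (23 nl of library stock), in duplicate. After paraformaldehyde fixation and Hoechst stain, imaged at 20x; PNC prevalence scored by image analysis.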
HPGD block: qHTS Assay for Inhibitors of HPGD (15-Hydroxyprostaglandin Dehydrogenase); 15-hydroxyprostaglandin dehydrogenase [NAD(+)] (Homo sapiens), P15428; Potency, µM, hits mostly inhibitors; purified HPGD, NADH fluorescence kinetic, PGE2 substrate; hit rate 4.3% among 150,000
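20 nM HPGD preincubated 15 min at room temperature with compound in 50 mM Tris-HCl pH 8, 0.01% Tween 20. Started with 1 mM NAD+ and 30 uM prostaglandin E2; NADH fluorescence (360/450 nm) read 5 times over 30-s intervals, last minus first.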
ALDH1A1 inh: qHTS Assay for Inhibitors of Aldehyde Dehydrogenase 1 (ALDH1A1) | Aldehyde dehydrogenase 1A1 (Homo sapiens), P00352 | Purified ALDH1A1, NADH fluorescence, propionaldehyde substrate | Potency, µM (titrated, usually from 75.3 µM), hits mostly inhibitors | hit rate 7.3% among 220,000 | AID 1030, 2008
Target sequence (P00352 whole entry, looked up): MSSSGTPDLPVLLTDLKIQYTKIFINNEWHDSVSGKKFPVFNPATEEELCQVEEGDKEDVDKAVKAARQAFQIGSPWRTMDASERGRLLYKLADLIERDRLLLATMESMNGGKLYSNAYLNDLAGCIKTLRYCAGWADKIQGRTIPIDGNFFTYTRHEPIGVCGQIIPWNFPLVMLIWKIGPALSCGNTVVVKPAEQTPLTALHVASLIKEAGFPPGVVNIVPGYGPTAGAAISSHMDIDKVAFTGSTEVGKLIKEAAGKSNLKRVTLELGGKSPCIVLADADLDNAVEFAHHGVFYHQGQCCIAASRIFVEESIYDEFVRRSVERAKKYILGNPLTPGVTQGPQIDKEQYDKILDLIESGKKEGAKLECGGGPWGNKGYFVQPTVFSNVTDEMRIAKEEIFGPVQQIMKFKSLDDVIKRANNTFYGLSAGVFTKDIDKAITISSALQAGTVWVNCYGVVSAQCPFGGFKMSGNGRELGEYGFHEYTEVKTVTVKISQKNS
A number is an active result; i = inactive; ? = inconclusive; nt = not tested or not shown; ! = a repeat was not active; [ ] = dose if it differs, or a comment. Unless noted, calls come from the whole dose curve; as a rule, active = well fitted inhibition curve with a large enough effect (not every such curve was filed as active); inconclusive = small, poorly fitted or top-dose-only effect, or another doubt; inactive = no such curve, though single readings can be large or run the other way.

SMILES	PNC inhibitor	HPGD block	ALDH1A1 inh
CCOc1c2ccc(C(=O)NCc3ccc4c(c3)OCO4)cc2nn1CCOC	i	?	?
CCOC(=O)NCc1ccc(CNC(=O)OCC)cc1	i	i	i
Clc1ccc(OCCCn2cncn2)cc1Cl	i	i	11µM
COc1ccc(N2CCN(C(=O)CSc3nnc(NC(=O)C4CCC4)s3)CC2)cc1	nt	nt	i
CCOc1ccccc1C(=O)Nc1cc(C(=O)NCC(C)C)ccc1Cl	nt	nt	i
Cc1ccccc1C(=O)NNC(=S)NC(=O)c1cccnc1	i	i	25.1µM
Cc1ccc(OCCn2cnc(Cl)c2Cl)cc1	nt	nt	i
COc1ccc(OC)c(N2C(N)=NC(N)=NC23CCCC3)c1	i	nt	22µM
COc1ccc(N2CCN(C(c3cc4cc(C)ccc4[nH]c3=O)c3nnnn3Cc3ccccc3)CC2)cc1 (stereo unspecified)	?	i	14.1µM
Cc1ccccc1CNC(=O)Nc1cccs1	i	i	?
Cc1ccc(-n2nnnc2SCC(=O)Nc2ncc(Cc3ccccc3Cl)s2)cc1	i	nt	i
CC1(C)C2CCC(C2)C1(C)NC(=O)CNC1CCCCC1 (stereo unspecified)	nt	nt	i
c1ccc(Cn2ccc(-c3cnc(-c4ccccc4)s3)n2)cc1	i	?	?
COc1ccc([N+](=O)[O-])cc1N(CC(=O)NC(C(C)C)C(C)C)S(C)(=O)=O	nt	nt	i
Cc1c(N2C(=O)/C(=C/c3ccccc3)SC2=S)c(=O)n(-c2ccccc2)n1C	i	i	i
C(/C=C/c1ccco1)=N/N1CCN(c2ccccc2)CC1	i	i	?
Cc1c(NC(=O)Nc2cccs2)cccc1[N+](=O)[O-]	nt	nt	i
COc1nnc(-c2ccccc2)s1	?	i	?
CCOC(=O)[C@H](CCc1ccccc1)N[C@@H](C)C(=O)N1[C@H](C(=O)O)C[C@H]2CCC[C@@H]21	nt	i	i
Cc1cc(S(=O)(=O)N2CCN=C2c2ccccc2)c(C)cc1Cl	i	i	i
CC(=O)c1cc(Cc2csc(C(C)=O)c2)cs1	-100	i	i
COc1ccc(/C(O)=C2\C(=O)C(=O)N(c3cc(C)on3)C2c2ccccc2OC)cc1C (stereo unspecified)	i	nt	i
CC(C)CCCC(C)C1CCC2C3CC(=O)[C@H]4CC(O)CC[C@]4(C)C3CC[C@@]12C (stereo partly specified)	nt	i	i
O=C(CSc1nnc(-c2cccnc2)n1Cc1ccco1)c1ccc(Br)cc1	?	28.2µM	i
CSc1nnc(CCCCCCCCc2nnc(SC)o2)o1	nt	nt	i
SMILES	PNC inhibitor	HPGD block	ALDH1A1 inh
C=C(C)C(O)/C=C/c1ccc(C)cc1 (stereo unspecified)	nt	nt	i[13.5 µM]
COc1ccc(C(=O)O)cc1Nc1cc(C)nc2ncnn12	i	25.1µM	i
CCOC(=O)c1c(NC(=O)CC)sc(C(=O)N2CCCCC2)c1C	i	28.2µM	?
COC(=O)c1c(NC(=O)c2nn(C)cc2Cl)sc2c1CCCC2	-92.3	?	?
C=CC[C@](C)(O)c1ccccc1	nt	i	i
CCSc1nnc(-c2cccnc2)n1Cc1ccco1	i	i	i
O=C(Nc1ccc(N2C(=O)CCC2=O)cc1Cl)c1cccs1	nt	nt	i
CC(=O)c1ccc(NC(=O)c2cccs2)cc1	-111	i	i
C/C(=C\C(=O)c1ccccc1)Nc1ccc2c(c1)OCO2	i	i	?
O=C(CCCCC(=O)NCc1cccs1)NCc1cccs1	i	i	i
O=C(O)c1ccc2c(c1)C(=O)N(CCC1=CCCCC1)C2=O	?	i	i
Cc1noc(C)c1-c1nc(CS(=O)(=O)c2ccc(F)cc2)no1	nt	nt	i
CN(C(=O)COC(=O)c1cc(NS(=O)(=O)c2cc([N+](=O)[O-])ccc2Cl)ccc1O)C1CCCCC1	-95	i	?
O=C(O)c1ccccc1C(=O)NCc1ccc(F)cc1	i	i	i
C#CCn1c(S(=O)(=O)Cc2ccc(OC)cc2)nc(-c2ccccc2)c1-c1ccccc1	i	i	i
Oc1ccc(C2CNCc3sccc32)cc1O (stereo unspecified)	nt	7.1µM	?
CCOC(=O)/C(C#N)=C/c1c(N2CCN(Cc3ccc4c(c3)OCO4)CC2)nc2c(C)cccn2c1=O	nt	nt	0.708µM
CC1=C/C(=N/O)C([C@H]2C=C(C)CC(C)(C)[C@@H]2O)C(C)(C)C1 (stereo partly specified)	nt	i	i[13.5 µM]
CCN(CC(=O)O)CC(=O)O	nt	i	i[13.5 µM]
Cc1ccccc1NC(=O)C(=O)c1cn(C)c2ccccc12	nt	nt	i
COC(=O)CSC1=NS(=O)(=O)c2ccccc21	?	22µM	i
Cc1ccc(S(=O)(=O)NCCc2nnc3ccc(SCC(=O)Nc4nc(C)cs4)nn23)cc1	i	i	i
CN(C)c1ccc(CN(C(=O)c2ccco2)C2CCS(=O)(=O)C2)cc1 (stereo unspecified)	?	i	7.08µM
O=C(CSCc1ccccc1Cl)NNC(=S)Nc1ccccc1	i	i	14.1µM
CC(=O)Nc1nonc1-c1nc2ccccc2n1CC1CC1	-94.0	i	?
SMILES	PNC inhibitor	HPGD block	ALDH1A1 inh
CCN(CC)S(=O)(=O)c1ccc(Oc2ccc(S(=O)(=O)N(CC)CC)cc2)cc1	?	i	i
O=C(CCCn1c(=O)[nH]c2ccsc2c1=O)N1CCCCC1	?	14µM	i
CCCCC(CC(O)COCCC)C(=O)NN (stereo unspecified)	nt	nt	i
CCOC(=O)c1c(NC(=O)CCCC(=O)O)sc2c1CCC2	nt	nt	i
O=C(CSc1nnnn1C1CC2CCC1C2)Nc1ccnc2ccccc12 (stereo unspecified)	i	?	2.5µM
COCCNC(=O)COC(=O)c1ccc(OCC(=O)Nc2ccccc2OC)c(OC)c1	nt	nt	i
CNC(=S)N/N=C(\C)c1ccc(N2CCOCC2)cc1	-112	i	?
Cc1c(-n2c(SC(C)C(=O)NC(N)=O)nc3ccccc3c2=O)c(=O)n(-c2ccccc2)n1C (stereo unspecified)	nt	nt	i
COc1ccc(C#CC2C=CC(OC(C)=O)C(COC(C)=O)O2)cc1 (stereo unspecified)	nt	nt	i[13.5 µM]
CCc1nnc(NS(=O)(=O)c2ccc(N/C=C\C(=O)c3cccc(OC)c3)cc2)s1	nt	nt	i
S=C(c1ccc(-c2ccc(Cl)c(Cl)c2)o1)N1CCOCC1	i	25.1µM	8.91µM
CCn1c(COc2cccc(C)c2C)nnc1SCC(=O)Nc1cc(C)on1	nt	nt	i
COCCNC(=O)C1(CC(C)C)C=CCN1C(=O)OC (stereo unspecified)	nt	i	i
CCOC(=O)/C=C(\C)N1N=C(c2ccccc2)CC1c1ccccc1 (stereo unspecified)	nt	nt	1µM
COc1cccc(NC(=S)N(CCCN2CCOCC2)Cc2cn(C)c3ccccc23)c1	?	i	?
CS(=O)(=O)N1N=C(c2ccccc2)CC1c1ccc2c(c1)OCO2 (stereo unspecified)	i	i	2.38µM
Cc1cccc(N2C(=O)CC(c3ccc(F)cc3)C3=C2COC3=O)c1 (stereo unspecified)	nt	nt	i
COc1ncc2nc(-c3cn(C)c4ccccc34)c(=O)n(CCC#N)c2n1	nt	nt	i
Nc1ccc(Oc2ccc([N+](=O)[O-])cc2[N+](=O)[O-])cc1	i	i	?
O=C(/C=C/c1ccccc1)NCCSCc1ccccc1	?	3.16µM	1µM
